Reference: the supplement of paper PMC10849652
About 7,900 targets were measured; listed, in parts, are those with a hit and a random draw of the rest. About 0.6% of all pairs of compound and target were hits.

Key:
Assay in all cases: log2 fold change, soluble protein after heating vs DMSO (PISA); higher = thermal stabilisation; K562 cells, 10 uM, 30 min; active = over 0.2 and 3.5 SD of the protein, either way, in both replicates (recomputed)
[1] = compound: CS(=O)(=O)c1ccc(-c2cnc(N)c(C(=O)Nc3ccccc3)n2)cc1
In short: (§1)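 Soluble protein was quantified by TMTpro 16plex LC-MS/MS after channel sums were equalised. It was obtained as the supernatant after 21,000xg for 90 min from pooled aliquots of K562 cells (2×10^6 cells/mL, 10 μM compound, 30 min) heated for 3 min across 48°C-58°C and extracted in PBS with 0.5% NP-40 at 4°C. Thermal stability values are relative to control samples and come from duplicates. They are given as log2 fold changes.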

[2] = compound: C[C@@H]1COCCN1C2=NC(=NC(=C2)C3(CC3)S(=O)(=O)C)C4=C5C=CNC5=CC=C4
In short: as §1

[3] = compound: Cc1cc(Nc2cc(CN3CCOCC3)c3nc(C)c(Cc4ccc(Cl)cc4F)n3n2)n[nH]1 [gandotinib]
In short: as §1

[4] = compound: Cc1ccc(NC(=O)c2ccc(CN3CC[C@H](N(C)C)C3)c(C(F)(F)F)c2)cc1Nc1nccc(-c2cncnc2)n1 [bafetinib]
In short: as §1

[5] = compound: Cc1cccc(CC(=O)N2CCc3c2ccc(-c2cn(C)c4ncnc(N)c24)c3F)n1
In short: as §1

[6] = compound: C[C@@H](Oc1cc(-c2cnn(C3CCNCC3)c2)cnc1N)c1c(Cl)ccc(F)c1Cl [crizotinib]
In short: as §1

[7] = compound: C[C@H](C1=CC=C(C=C1)C(=O)NC2=C3C=CNC3=NC=C2)N
In short: as §1

[8] = compound: C[C@H](Nc1ncnc2nc[nH]c12)c1cc2cccc(Cl)c2c(=O)n1-c1ccccc1 [duvelisib]
In short: as §1

[9] = compound: Cc1cc(Nc2cc(N3CCN(C)CC3)nc(Sc3ccc(NC(=O)C4CC4)cc3)n2)n[nH]1 [tozasertib]
In short: as §1

[10] = compound: Cc1cc(SCc2sc(-c3ccc(C(F)(F)F)cc3)nc2C)ccc1OCC(=O)O
In short: as §1

[11] = compound: Cc1ccc(-n2nc(C(C)(C)C)cc2NC(=O)Nc2ccc(OCCN3CCOCC3)c3ccccc23)cc1 [doramapimod]
In short: as §1

[12] = compound: Cc1ccc(C(=O)N(CCCN)[C@@H](c2nc3cc(Cl)ccc3c(=O)n2Cc2ccccc2)C(C)C)cc1 [ispinesib]
In short: as §1

[13] = compound: Cc1cn(-c2cc(NC(=O)c3ccc(C)c(Nc4nccc(-c5cccnc5)n4)c3)cc(C(F)(F)F)c2)cn1 [nilotinib]
In short: as §1

[14] = compound: Cc1nc(Nc2n[nH]c3c2CN(C(=O)N[C@H](CN(C)C)c2ccccc2)C3(C)C)c2sccc2n1
In short: as §1

[15] = compound: Cc1nc(Nc2ncc(C(=O)Nc3c(C)cccc3Cl)s2)cc(N2CCN(CCO)CC2)n1 [dasatinib]
In short: as §1

[16] = compound: Cc1ncc(-c2ccnc(Nc3ccc(S(C)(=O)=O)cc3)n2)n1C(C)C
In short: as §1

[17] = compound: Cn1cc(-c2ccc3c(c2)CCN3C(=O)Cc2cccc(C(F)(F)F)c2)c2c(N)ncnc21
In short: as §1

[18] = compound: Cn1cc(-c2ccc3nnc(C(F)(F)c4ccc5ncccc5c4)n3n2)cn1
In short: as §1

[19] = compound: Cn1cncc1[C@@](N)(c1ccc(Cl)cc1)c1ccc2c(c1)c(-c1cccc(Cl)c1)cc(=O)n2C [tipifarnib]
In short: as §1

[20] = compound: FC(F)(F)c1ccc(/C=C/c2nc(COc3ccc(CCCCn4ccnn4)cc3)co2)cc1 [mubritinib]
In short: as §1

Measured: log2 fold change

PRKD2 (UniProt M0R346)
inactive: [1] -0.025 | [2] 0.241 | [3] 0.109 | [4] -0.147 | [5] -0.136

POLR2E (UniProt P19388)
inactive: [6] 0.112 | [2] -0.027 | [7] 0.14 | [8] -0.001 | [3] 0.157 | [9] 0.02 | [10] 0.089 | [11] -0.078 | [12] -0.058 | [4] 0.055 | [5] -0.03 | [13] -0.007 | [14] 0.112 | [15] 0.025 | [16] 0.306 | [17] -0.056 | [18] 0.005 | [19] -0.088 | [20] 0.023

PSMC1 (UniProt G3V4X1)
inactive: [7] 0.099 | [3] 0.066 | [5] -0.579 | [13] -0.195 | [14] 0.042 | [16] -0.046 | [17] 0.066 | [19] 0.479

PIM1 isoform 2 (UniProt P11309)
UniProt P11309, sequence (P11309 whole entry, looked up): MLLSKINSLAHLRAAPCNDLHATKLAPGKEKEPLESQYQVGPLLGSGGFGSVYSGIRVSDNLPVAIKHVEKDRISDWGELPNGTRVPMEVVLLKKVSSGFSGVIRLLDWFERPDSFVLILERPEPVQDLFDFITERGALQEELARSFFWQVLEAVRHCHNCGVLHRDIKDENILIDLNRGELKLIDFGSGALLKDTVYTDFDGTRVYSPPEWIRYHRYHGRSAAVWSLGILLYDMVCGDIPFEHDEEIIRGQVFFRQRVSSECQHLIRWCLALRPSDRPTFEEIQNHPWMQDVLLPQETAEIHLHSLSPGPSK
inactive: [3] -0.084 | [5] -0.263 | [20] 0.721

PTK2B (UniProt Q14289)
UniProt Q14289, sequence (Q14289 whole entry, looked up): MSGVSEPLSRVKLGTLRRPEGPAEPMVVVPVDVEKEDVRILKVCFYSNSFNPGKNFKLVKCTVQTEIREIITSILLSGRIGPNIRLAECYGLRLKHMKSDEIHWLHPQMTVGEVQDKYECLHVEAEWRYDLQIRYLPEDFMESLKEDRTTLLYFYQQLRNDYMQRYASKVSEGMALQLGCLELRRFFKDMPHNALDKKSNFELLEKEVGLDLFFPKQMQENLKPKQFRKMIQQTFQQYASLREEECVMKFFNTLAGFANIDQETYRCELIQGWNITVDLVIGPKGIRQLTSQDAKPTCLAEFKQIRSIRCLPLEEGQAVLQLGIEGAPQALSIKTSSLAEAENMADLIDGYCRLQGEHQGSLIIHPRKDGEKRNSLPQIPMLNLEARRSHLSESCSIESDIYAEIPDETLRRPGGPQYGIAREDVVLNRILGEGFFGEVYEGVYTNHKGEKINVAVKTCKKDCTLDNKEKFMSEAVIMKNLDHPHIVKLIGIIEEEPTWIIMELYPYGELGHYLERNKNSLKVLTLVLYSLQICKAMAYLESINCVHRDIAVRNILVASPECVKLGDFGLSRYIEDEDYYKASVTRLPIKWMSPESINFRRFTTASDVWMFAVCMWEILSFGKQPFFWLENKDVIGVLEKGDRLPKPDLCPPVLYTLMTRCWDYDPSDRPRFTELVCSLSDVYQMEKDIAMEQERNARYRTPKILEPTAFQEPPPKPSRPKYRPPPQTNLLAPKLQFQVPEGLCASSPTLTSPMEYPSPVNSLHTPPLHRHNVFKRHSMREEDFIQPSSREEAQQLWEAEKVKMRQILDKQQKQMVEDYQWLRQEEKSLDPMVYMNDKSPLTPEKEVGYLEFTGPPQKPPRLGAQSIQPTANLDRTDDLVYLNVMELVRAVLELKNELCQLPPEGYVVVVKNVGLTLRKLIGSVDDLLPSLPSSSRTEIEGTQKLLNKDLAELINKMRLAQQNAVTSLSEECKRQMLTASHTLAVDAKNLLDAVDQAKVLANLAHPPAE
inactive: [1] -0.029 | [2] -0.03 | [7] 0.234 | [8] 0.182 | [3] -0.03 | [9] -0.067 | [10] 0.016 | [12] -0.233 | [4] -0.024 | [5] -0.063 | [13] 0.14 | [14] 0.104 | [15] -0.043 | [16] 0.276 | [17] -0.113 | [18] -0.014 | [19] -0.521 | [20] -0.003

PCBP2 (UniProt F8VZX2)
inactive: [6] -0.273 | [7] 0.234 | [8] -0.147 | [10] 0.065 | [11] -0.107 | [12] -0.124 | [4] 0.029 | [13] 0.029 | [14] -0.112 | [15] -0.144 | [16] 0.049 | [17] -0.022 | [18] -0.196 | [20] -0.153

PDE4A (UniProt P27815)
inactive: [6] 0.055 | [2] -0.102 | [7] -0.171 | [9] 0.027 | [11] 0.065 | [12] -0.098 | [4] -0.157 | [17] -0.016 | [18] 0.021 | [19] -0.108

PTP4A3 (UniProt O75365)
inactive: [4] 0.162

PTEN isoform 2 (UniProt P60484)
UniProt P60484, sequence (P60484 whole entry, looked up): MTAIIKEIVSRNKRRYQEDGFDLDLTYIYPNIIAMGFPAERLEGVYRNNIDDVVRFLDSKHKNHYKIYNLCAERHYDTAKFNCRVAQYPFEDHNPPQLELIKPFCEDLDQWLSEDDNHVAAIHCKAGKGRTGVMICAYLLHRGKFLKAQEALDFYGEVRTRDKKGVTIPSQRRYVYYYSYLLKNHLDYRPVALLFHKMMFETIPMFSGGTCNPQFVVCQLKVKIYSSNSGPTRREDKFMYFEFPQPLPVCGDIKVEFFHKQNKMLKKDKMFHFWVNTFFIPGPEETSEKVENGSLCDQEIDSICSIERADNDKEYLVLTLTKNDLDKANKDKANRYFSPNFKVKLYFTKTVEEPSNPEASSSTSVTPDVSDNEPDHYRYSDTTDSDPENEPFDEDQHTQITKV
inactive: [6] 0.077 | [3] 0.312 | [11] 0.001 | [12] 0.024 | [5] 0.158 | [18] -0.087 | [19] -0.212

PTPA (UniProt A6PVN8)
inactive: [1] -0.116 | [2] 0.083 | [7] 0.1 | [8] -0.002 | [3] -0.048 | [9] -0.069 | [10] -0.203 | [12] -0.04 | [4] -0.122 | [5] -0.084 | [13] -0.134 | [14] 0.008 | [15] 0.075 | [16] 0.013 | [17] -0.075 | [18] 0.05 | [19] 0.232 | [20] 0.114

PUF60 isoform 2 (UniProt Q9UHX1)
UniProt Q9UHX1, sequence (Q9UHX1 whole entry, looked up): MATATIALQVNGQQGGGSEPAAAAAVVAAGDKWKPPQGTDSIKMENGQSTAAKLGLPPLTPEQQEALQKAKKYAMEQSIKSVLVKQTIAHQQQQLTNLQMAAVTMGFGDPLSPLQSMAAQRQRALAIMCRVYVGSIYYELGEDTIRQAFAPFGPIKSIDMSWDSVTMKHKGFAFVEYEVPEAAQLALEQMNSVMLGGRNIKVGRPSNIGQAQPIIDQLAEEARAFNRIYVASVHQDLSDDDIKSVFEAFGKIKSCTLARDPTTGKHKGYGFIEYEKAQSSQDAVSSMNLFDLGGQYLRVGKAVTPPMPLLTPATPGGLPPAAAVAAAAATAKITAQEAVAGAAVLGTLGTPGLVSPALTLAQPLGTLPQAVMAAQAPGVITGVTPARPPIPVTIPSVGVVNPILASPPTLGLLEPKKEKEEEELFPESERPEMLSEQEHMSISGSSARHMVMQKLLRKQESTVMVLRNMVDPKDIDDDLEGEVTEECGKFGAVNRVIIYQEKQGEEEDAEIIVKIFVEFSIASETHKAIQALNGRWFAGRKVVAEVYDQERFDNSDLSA
inactive: [7] -0.591 | [8] 0.163 | [9] 0.193 | [10] 0.04 | [12] 0.173 | [4] -0.089 | [15] -0.173 | [17] 0.043 | [18] -0.103 | [19] -0.159 | [20] -0.257

PSD3 (UniProt Q9NYI0)
UniProt Q9NYI0, sequence (Q9NYI0 whole entry, looked up): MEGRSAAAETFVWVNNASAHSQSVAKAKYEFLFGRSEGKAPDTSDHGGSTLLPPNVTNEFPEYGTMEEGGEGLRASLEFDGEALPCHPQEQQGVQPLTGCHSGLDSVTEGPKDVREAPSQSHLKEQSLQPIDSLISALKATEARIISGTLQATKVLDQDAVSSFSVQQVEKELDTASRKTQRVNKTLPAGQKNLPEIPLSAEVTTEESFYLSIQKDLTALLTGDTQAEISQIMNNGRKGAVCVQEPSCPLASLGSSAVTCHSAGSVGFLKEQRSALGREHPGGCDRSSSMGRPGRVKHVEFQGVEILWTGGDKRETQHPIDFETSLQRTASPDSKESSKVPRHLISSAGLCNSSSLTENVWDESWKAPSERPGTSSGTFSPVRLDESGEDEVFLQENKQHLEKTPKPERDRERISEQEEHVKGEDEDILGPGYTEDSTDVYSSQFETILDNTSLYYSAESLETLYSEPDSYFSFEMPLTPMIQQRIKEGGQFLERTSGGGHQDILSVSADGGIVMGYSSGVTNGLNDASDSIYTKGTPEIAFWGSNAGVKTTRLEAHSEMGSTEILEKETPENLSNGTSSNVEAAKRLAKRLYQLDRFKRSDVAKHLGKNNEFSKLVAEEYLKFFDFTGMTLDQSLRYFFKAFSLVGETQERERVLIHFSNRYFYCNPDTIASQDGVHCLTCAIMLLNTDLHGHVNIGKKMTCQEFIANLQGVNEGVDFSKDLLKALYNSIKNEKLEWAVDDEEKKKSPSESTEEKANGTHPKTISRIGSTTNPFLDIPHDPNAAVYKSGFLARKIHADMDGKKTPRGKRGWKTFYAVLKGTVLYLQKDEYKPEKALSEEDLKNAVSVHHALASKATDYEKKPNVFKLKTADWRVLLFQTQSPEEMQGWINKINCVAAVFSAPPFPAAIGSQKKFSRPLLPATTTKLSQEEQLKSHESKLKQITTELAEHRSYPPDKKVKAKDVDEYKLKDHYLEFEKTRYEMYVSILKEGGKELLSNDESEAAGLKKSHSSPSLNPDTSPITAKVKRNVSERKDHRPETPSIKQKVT
inactive: [6] 0.071 | [7] -0.047 | [11] -0.02 | [12] -0.075 | [13] -0.117 | [14] 0.029 | [16] 0.014 | [17] -0.002 | [18] 0.071 | [19] -0.062 | [20] -0.035

PRKX (UniProt P51817)
UniProt P51817, sequence (P51817 whole entry, looked up): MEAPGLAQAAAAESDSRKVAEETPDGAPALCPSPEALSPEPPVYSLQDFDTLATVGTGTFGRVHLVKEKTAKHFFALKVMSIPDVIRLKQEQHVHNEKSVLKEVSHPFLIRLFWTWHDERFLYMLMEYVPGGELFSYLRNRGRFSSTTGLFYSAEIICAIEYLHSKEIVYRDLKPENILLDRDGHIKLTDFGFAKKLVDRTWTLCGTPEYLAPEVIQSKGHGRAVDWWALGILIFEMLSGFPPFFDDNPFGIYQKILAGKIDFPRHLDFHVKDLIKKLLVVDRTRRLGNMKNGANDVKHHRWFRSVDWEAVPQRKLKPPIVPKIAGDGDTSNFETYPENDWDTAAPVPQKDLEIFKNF
inactive: [4] -0.039 | [20] 0.108

PPP1R12B isoform 6 (UniProt O60237)
UniProt O60237, sequence (O60237 whole entry, looked up): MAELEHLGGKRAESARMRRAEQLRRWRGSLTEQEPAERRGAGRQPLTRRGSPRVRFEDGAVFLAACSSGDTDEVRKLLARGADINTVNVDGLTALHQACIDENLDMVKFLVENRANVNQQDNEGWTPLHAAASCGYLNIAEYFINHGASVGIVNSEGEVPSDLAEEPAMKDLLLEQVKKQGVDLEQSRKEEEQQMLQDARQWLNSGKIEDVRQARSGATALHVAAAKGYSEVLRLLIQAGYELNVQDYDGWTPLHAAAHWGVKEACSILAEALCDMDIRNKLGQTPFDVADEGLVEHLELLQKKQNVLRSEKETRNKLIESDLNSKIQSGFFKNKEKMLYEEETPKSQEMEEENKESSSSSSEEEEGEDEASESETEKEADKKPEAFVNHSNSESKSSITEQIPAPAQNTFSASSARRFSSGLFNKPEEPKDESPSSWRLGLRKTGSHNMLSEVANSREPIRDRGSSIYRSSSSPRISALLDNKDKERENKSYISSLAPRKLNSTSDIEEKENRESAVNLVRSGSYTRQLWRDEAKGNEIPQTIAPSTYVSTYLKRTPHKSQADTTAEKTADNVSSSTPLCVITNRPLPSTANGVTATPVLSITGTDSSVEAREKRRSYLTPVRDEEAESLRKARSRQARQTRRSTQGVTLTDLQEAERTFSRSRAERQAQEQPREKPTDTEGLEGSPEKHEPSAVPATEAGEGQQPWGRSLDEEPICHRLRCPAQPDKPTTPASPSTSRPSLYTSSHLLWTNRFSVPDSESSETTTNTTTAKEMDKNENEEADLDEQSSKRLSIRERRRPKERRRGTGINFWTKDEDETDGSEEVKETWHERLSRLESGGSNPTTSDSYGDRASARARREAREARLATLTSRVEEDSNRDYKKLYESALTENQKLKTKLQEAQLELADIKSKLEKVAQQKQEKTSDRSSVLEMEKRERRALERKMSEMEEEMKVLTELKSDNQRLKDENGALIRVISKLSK
inactive: [4] -0.024 | [13] -0.004 | [14] -0.191 | [16] 0.007

PLCXD1 (UniProt Q9NUJ7)
UniProt Q9NUJ7, sequence (Q9NUJ7 whole entry, looked up): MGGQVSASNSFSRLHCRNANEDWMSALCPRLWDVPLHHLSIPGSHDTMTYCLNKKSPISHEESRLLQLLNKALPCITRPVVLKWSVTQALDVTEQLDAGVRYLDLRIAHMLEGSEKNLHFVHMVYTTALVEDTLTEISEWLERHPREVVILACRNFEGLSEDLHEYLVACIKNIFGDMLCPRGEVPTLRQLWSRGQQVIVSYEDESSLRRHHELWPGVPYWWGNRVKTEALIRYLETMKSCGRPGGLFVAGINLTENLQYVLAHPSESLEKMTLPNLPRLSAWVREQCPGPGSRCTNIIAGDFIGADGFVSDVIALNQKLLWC
active: [4] -0.642
inactive: [12] -0.145 | [18] -0.099

PCF11 (UniProt O94913)
inactive: [6] -0.137 | [7] 0.211 | [3] -0.149 | [11] 0.051 | [12] -0.533 | [4] -0.099 | [5] 0.078 | [17] -0.095 | [18] 0.007 | [19] 0.168 | [20] 0.179

PCNX1 (UniProt Q96RV3)
inactive: [2] 0.257 | [9] 0.071 | [4] -0.112 | [13] 0.007 | [14] 0.009 | [16] 0 | [19] 0.305 | [20] -0.019

PDE4DIP (UniProt E9PS60)
inactive: [6] -0.225 | [7] 0.212 | [11] 0.102 | [17] -0.007
